# Out of some 1,200 compounds screened, about 150 (12%) were called active.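 Rule for the calls: active = ratio at least 3 SD above the weak peptide control, stable starting fluorescence, no direct agonism earlier; inactive = the rest.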 A selection follows.
# Target: Mas-related G-protein coupled receptor member X1 (Homo sapiens) (UniProt Q96LB2)
# Assay: allosteric enhancers of human MrgX1 signaling – HEK293 cells, Fluo-4 calcium flux, confirmation (AID 602413);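 note: compound followed by low BAM8-22 agonist challenge near EC20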
# Details: MrgX1-HEK293, Fluo-4 calcium fluorescence, FDSS, at 10 µM; hits give high values
# Chain of Mas-related G-protein coupled receptor member X1 (Homo sapiens) (Q96LB2 whole entry, looked up): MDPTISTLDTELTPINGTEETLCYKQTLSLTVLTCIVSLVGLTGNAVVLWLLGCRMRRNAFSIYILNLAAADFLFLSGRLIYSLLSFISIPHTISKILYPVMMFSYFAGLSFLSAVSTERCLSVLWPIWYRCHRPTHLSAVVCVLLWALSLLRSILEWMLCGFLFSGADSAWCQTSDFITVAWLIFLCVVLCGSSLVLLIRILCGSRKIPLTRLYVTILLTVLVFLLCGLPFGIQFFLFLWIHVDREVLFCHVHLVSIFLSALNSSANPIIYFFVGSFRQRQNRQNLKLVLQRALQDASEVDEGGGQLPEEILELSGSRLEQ
row,Structure (SMILES),activation (ratio percentage)
1,Cc1occc1C(=O)Nc1nnc(-c2ccncc2)s1,inactive
2,Nc1ccc(Oc2ccc(Cl)cc2)cc1,inactive
3,CCOc1ccc(NC(=O)N2CC=C(n3c(=O)[nH]c4ccccc43)CC2)cc1,inactive
4,Cc1c(C(=O)N2CCN(c3ccc(F)cc3)CC2)oc2c1C(=O)CCC2,inactive
5,COc1cc(C(F)(F)F)nc2c(Br)c(C(C)(C)C)nn12,inactive
6,O=C(c1ccc(OC2CCN(C(=O)c3cccnc3)CC2)cc1)N1CCCCCC1,inactive
7,COc1ccc(C(=O)NC(=S)NC2CCCCC2)cc1,inactive
8,Cc1ccc2nc(Nc3ccccc3)cc(C)c2c1,inactive
9,Cc1nc2ccccc2cc1OCc1ccc(F)cc1,inactive
10,COc1ccc(OC)c(Nc2nc3ccccc3n3cnnc23)c1,inactive
11,Cc1ccc(-n2cnc3ncnc(-c4ccccc4)c32)cc1,inactive
12,Cc1ccc(S(=O)(=O)N(C)c2nc3ccccc3n3c(C(C)C)nnc23)cc1,27.8% (active)
13,O=C(Nc1ccccc1N1CCCCC1)c1ccc2nccnc2c1,11.5% (active)
14,Cc1ccc(OC(=O)c2cc3ccccc3o2)cc1,inactive
15,COc1ccc(-c2cc(C(F)(F)F)nc(S(C)(=O)=O)n2)cc1OC,inactive
16,Cc1nonc1C1CCCN1Cc1nc(-c2ccc(F)cc2F)oc1C (centres undefined),inactive
17,O=C(COC(=O)c1ccc(NS(=O)(=O)c2cccs2)cc1O)Nc1ccc(F)cc1,inactive
18,CC(=O)N1c2ccc(S(=O)(=O)N3CCCC(C(=O)Nc4cccc(Cl)c4)C3)cc2CC1C (centres undefined),inactive
19,OCCn1c(-c2ccccc2)csc1=Nc1ccccc1,inactive
20,Cc1nn(C(=O)c2ccoc2C)c(N)c1-c1ccccc1,inactive

row,Structure (SMILES),activation (ratio percentage)
1,COC(=O)Cc1cc(=O)n(-c2nc3ccccc3s2)[nH]1,inactive
2,COC(=O)c1c(NC(=O)CN(c2ccc(C)c(C)c2)S(C)(=O)=O)sc2c1CCCC2,inactive
3,Cc1cccc(Cn2cnc3c(N)c(C)c(C)cc32)c1,inactive
4,Cc1ccc(N/C(N)=N/c2nc(C(F)(F)F)cc(C(F)(F)F)n2)cc1,inactive
5,O=C(Nc1ccccc1N1CCOCC1)c1csc2c1CCCC2,inactive
6,O=C(Nc1cccc(Cl)c1)c1cncn1-c1ccc(F)cc1,inactive
7,COc1ccc(Cc2nc(-c3ccccn3)no2)cc1OC,inactive
8,COc1ccc(Nc2nnc(C)c3ccccc23)cc1,inactive
9,Cc1cc2ncn(CCCCOc3ccccc3)c2cc1C,inactive
10,O=C(c1cccc(S(=O)(=O)Nc2ccccc2Cl)c1)N1CCN(C(=O)c2ccco2)CC1,inactive
11,CC(C)CNc1ncnc2c1cnn2Cc1ccc(Cl)cc1,inactive
12,COC(=O)Cn1c(O)c(N=NC(=O)OC)c2ccccc21,inactive
13,CC1(C)CC2CC(C)(CN2c2ncnc3ccc(Br)cc23)C1 (centres undefined),29.4% (active)
14,CCc1ccc(N(CC(=O)Nc2sc3c(c2C(=O)OC)CCCC3)S(C)(=O)=O)cc1,inactive
15,COc1cccc(-c2cnc(OC(C)(C)C)nc2OC(C)(C)C)c1,inactive
16,CCOc1ccc(C2=CC(c3ccccc3)n3ncnc3N2)cc1 (centres undefined),inactive
17,CN1/C(=C\C=C2\N=C(c3ccc(F)cc3)OC2=O)C(C)(C)c2ccccc21,inactive
18,CC(C)CC(=O)N/C(N)=N/c1nc2ccccc2s1,inactive
19,COc1ccc(C2SCCN2S(=O)(=O)c2ccccc2)cc1OC (centres undefined),inactive
20,NC(=O)c1c(Nc2nc3c(F)cccc3s2)sc2c1CCCC2,15.4% (active)

row,Structure (SMILES),activation (ratio percentage)
1,Fc1cccc(Cl)c1COc1ccc(-c2nnco2)cc1,inactive
2,CCN(c1cccc(C)c1)S(=O)(=O)c1ccc(-c2coc(C)n2)cc1,inactive
3,Cc1c(C(=O)N2CCCc3ccccc32)sc2nc(-c3ccccc3)cn12,inactive
4,CCOCc1nnc(NC(=O)CCC2CCCCC2)s1,inactive
5,COCCNC(=O)C1CCN(S(=O)(=O)c2ccc3c(c2)OCCO3)CC1,inactive
6,CCOC(=O)N1CCN(C(=O)COCc2cc(-c3ccc4c(c3)OCO4)on2)CC1,inactive
7,Cc1ccnc(NC(=O)C(C)N2C(=O)c3ccccc3C2=O)c1 (centres undefined),inactive
8,O=C(Nc1nc2c(F)cc(F)cc2s1)C1COc2ccccc2O1 (centres undefined),inactive
9,O=C(Oc1ccc(C(=S)N2CCOCC2)cc1)c1ccc(F)cc1,inactive
10,CCC(C)Sc1nc(C)nc2c1c(=O)n(C)c(=O)n2C (centres undefined),inactive
11,CCOc1ccc2nc(/N=C/c3nc(-c4ccccc4)oc3O)sc2c1,inactive
12,Brc1ccccc1C1Nc2cccc3cccc(c23)N1,inactive
13,COc1cc(C)c(C)cc1S(=O)(=O)N1CCCc2ccccc21,12.4% (active)
14,O=C1C(Cc2ccc(O)cc2)NC(=S)N1Cc1ccccc1 (centres undefined),inactive
15,Cc1cccc(NC(=O)C(C)N2C(=O)C3C4CC(C(Br)C4Br)C3C2=O)c1 (centres undefined),11.6% (active)
16,Cc1ccc2c(C)c(C(=O)N(C)CCC3CCCCO3)oc2c1C (centres undefined),inactive
17,Cc1ccc2c(c1)c1ncnc(N3CCc4ccccc4C3)c1n2C,inactive
18,COc1ccc(NC(=O)c2cc(-c3ccc(C)o3)nc3ccccc23)cc1,inactive
19,Nc1cc(OC(=O)c2ccccc2Br)nn1S(=O)(=O)c1ccccc1,inactive

# Source: PubChem BioAssay AID602413 (Johns Hopkins Ion Channel Center, 2012)
